The text below walks through data of PubChem BioAssay AID920 (The Scripps Research Institute Molecular Screening Center, 2007).

Structures are written as SMILES. Among all 200,000 compounds or so, about 700 (0.35%) were called active.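 The calls were made as follows: active = inhibition above a set limit, the mean inhibition across all tested compounds plus 3 SD (cut at about 34% in these data); inactive = the rest.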 Only a selection was taken, and actives are over-represented in it overall.

The experiment is described as follows: blockers of IFN-gamma driven STAT1 reporter – cell-based, HTS, luciferase reporter, primary screen (AID 920).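 Also: 0% = IFN-gamma with DMSO and 100% = IFN-gamma with 300 µM nifuroxazide.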 The settings on record: NIH 3T3 STAT1-luciferase reporter, luminescence, at 5.5 µM, active compounds read high.
For `NS(=O)(=O)c1cccc(NC(=O)CSc2nc3ccccc3n2-c2ccccc2)c1`, the inhibition was 55.1% (active).

Consider `Cc1ccc(NC(=S)N2CCN(c3ncccn3)CC2)cc1C`, for which the inhibition is 0.8% (inactive).

With `Cc1noc(C)c1COc1cccc(C(=O)Nc2cccnc2)c1`, the inhibition was 2.53% (inactive).

For `CC1c2nc3ccccc3n2C(CC(=O)NCCCN2CCOCC2)C(=O)N1Cc1ccccc1` (stereo unspecified), the inhibition is 6.33% (inactive).

With `COc1ccc(N2CCN(C(=O)c3ccc4c(Cl)c5c(nc4c3)CCCC5)CC2)cc1`, the inhibition is 1.44% (inactive).

Turning to `Cc1ccc2[nH]cc(CCNC(=O)c3ccc([N+](=O)[O-])cc3)c2c1`, the inhibition is -1.14% (inactive).

Regarding `CCc1ccc(NC(=O)Nc2ccncc2)cc1`, the inhibition was -10.4% (inactive).

For `Cc1cc(O)c(NC(=O)c2ccc(C)c([N+](=O)[O-])c2)cc1C`, the inhibition is -3.86% (inactive).

As for `CS(=O)(=O)N1CCC(C(=O)N2CCN(c3ccccc3)CC2)CC1`, the inhibition is 7.02% (inactive).

For `Brc1ccc2nc(N3CCCC3)sc2c1`, the inhibition is -39.3% (inactive).

As to `Cc1ccc(N(C(=O)Cc2cccs2)C2C=CS(=O)(=O)C2)cc1Cl` (stereo unspecified), the inhibition is 0.68% (inactive).

On to `NC(=O)C1CCN(Cc2nc3c(Br)cc(Br)cc3c(=O)[nH]2)CC1`, for which the inhibition is 3.52% (inactive).

With `COC(=O)C1=C(C)N(C(C)c2ccccc2)C(=O)/C1=C\c1ccco1` (stereo unspecified), the inhibition is 6.65% (inactive).

Consider `C=CCN(C(=O)c1cc(C)cc(C)c1)C1(C(=O)Nc2ccccc2)CCN(C(C)C)CC1`, for which the inhibition is -4.59% (inactive).

As to `CCOc1ccc(OCc2cccc(C(=O)N(CC)CC)c2)cc1`, the inhibition is 61% (active).

Take `CCN(CC)C(=O)c1ccc(O)c(OC)c1`: the inhibition is 1.97% (inactive).

For `CCCCOC(=O)CCCc1ccc([N+](=O)[O-])cc1[N+](=O)[O-]`, the inhibition is 6.62% (inactive).

In the case of `CN(c1ccc2nc3ccccc3c(=O)n2n1)C1CCCCC1`, the inhibition is 90.1% (active).

Turning to `CC(=O)NC(Cc1ccc(F)c(F)c1)C(=O)NC1CCN(c2nnnn2-c2ccccc2)CC1` (stereo unspecified), the inhibition is 5.49% (inactive).

In the case of `O=C(CCN1CCN(c2ccccc2)CC1)NNC(=S)Nc1ccccc1`, the inhibition is 12.2% (inactive).

`CS(=O)(=O)N(Cc1ccccc1)c1ccc(C(=O)NN=C2CCCCCC2)cc1`: the inhibition is 6.58% (inactive).

With `CC(=O)c1cc(C#N)c(N2CCCCC2)nc1C`, the inhibition is 2.46% (inactive).

With `Cc1ccccc1-n1cc(CNC(=O)CC2C(=O)NCCN2C/C=C/c2ccccc2)cn1` (stereo unspecified), the inhibition was -1.08% (inactive).

As for `O=C(Nc1cccc([N+](=O)[O-])c1)Nc1ccc(Cl)cn1`, the inhibition is -18.6% (inactive).

As to `O=C(COC(=O)c1ccc(F)cc1)Nc1nc2ccc([N+](=O)[O-])cc2s1`, the inhibition is -0.42% (inactive).

In the case of `Cc1ccc(-c2nc(-c3cccnc3)sc2CC(=O)Nc2ccc(C)c(Cl)c2)cc1`, the inhibition was 13.7% (inactive).

Consider `COc1ccc(-c2csc(Nc3ccccn3)n2)cc1`, for which the inhibition was -12.9% (inactive).

Consider `CC(C)Cn1c(N)c(C(=O)NCc2cccs2)c2nc3ccccc3nc21`, for which the inhibition was -2.91% (inactive).

As to `Cc1nc2ccccc2c(C)c1C(=O)c1ccc(F)cc1`, the inhibition was 15.9% (inactive).

In the case of `O=C(O)c1cccc(NC(=S)N/N=C/c2c[nH]c3ccccc23)c1`, the inhibition is 58% (active).

`Cc1nn(C)cc1C(=O)Nc1ccccc1Br`: the inhibition is -7.01% (inactive).

For the compound `O=C(O)c1ccc(N/N=C/c2cn(-c3ccccc3)nc2-c2cccs2)cc1`, the inhibition is -5.55% (inactive).

`Fc1ccc2[nH]c3c(N4CCSCC4)ncnc3c2c1`: the inhibition was 25.6% (inactive).

On to `N/C(=N\OC(=O)Cc1ccccc1[N+](=O)[O-])c1ccc(Br)cc1`, for which the inhibition is 0.32% (inactive).

For `Cc1ccsc1C(=O)OCC(=O)c1cc2ccccc2o1`, the inhibition is -6.53% (inactive).

`COc1ccc(C(=O)/C=C/Nc2ccccn2)cc1`: the inhibition is 82.5% (active).

In the case of `COc1cc(/C=N/NC(=O)c2ccccc2)ccc1OS(=O)(=O)c1ccccc1`, the inhibition is -17.2% (inactive).

Take `NS(=O)(=O)c1ccc(N2C(=O)C3C4CC(C(Br)C4Br)C3C2=O)cc1` (stereo unspecified): the inhibition was 2.56% (inactive).

In the case of `CCOc1ccc(OCc2ccc(C(=O)Nc3cccc(C)n3)o2)cc1`, the inhibition was -24.1% (inactive).

`O=C(CN1C(=O)c2ccccc2S1(=O)=O)N1CCc2ccccc21`: the inhibition was 61.3% (active).

Turning to `CCOC(=O)N1CCN(C(=O)CSc2nnc(-c3c[nH]c4ccccc34)n2CCOC)CC1`, the inhibition is 37.2% (active).

Take `CCc1nnc(NC(=O)CCCSc2nc3ccccc3[nH]2)s1`: the inhibition is 20.4% (inactive).

With `O=C(Nc1nc2ccc([N+](=O)[O-])cc2s1)c1ccc(S(=O)(=O)N2CCCc3ccccc32)cc1`, the inhibition is 12.3% (inactive).

Consider `Fc1ccc2[nH]c3c(N4CCN(Cc5ccc6c(c5)OCO6)CC4)ncnc3c2c1`, for which the inhibition is 45.1% (active).

On to `CCOC(=O)N1CCN(C(=O)C2CCN(c3ncnc4c3sc3cccc(F)c34)CC2)CC1`, for which the inhibition was 37.1% (active).

`Nc1ncc(-c2cc3ccccc3oc2=O)s1`: the inhibition was -72.7% (inactive).

Take `O=c1cc(CSc2ccc(Cl)cc2)nc(N2CCOCC2)[nH]1`: the inhibition is 2.61% (inactive).

As for `CCCNC(=O)c1c(N)n(-c2ccc(S(N)(=O)=O)cc2)c2nc3ccccc3nc12`, the inhibition is -1.16% (inactive).

As to `O=C1c2ccccc2NC(c2ccccn2)N1NS(=O)(=O)c1ccccc1` (stereo unspecified), the inhibition was -5.92% (inactive).

For `CCn1c(SCC(=O)Nc2ccc(OC)c(OC)c2)nnc1-c1c[nH]c2ccccc12`, the inhibition was 3.46% (inactive).

`CCC(C)NC(=O)c1c(N)n(/N=C/c2cccs2)c2nc3ccccc3nc12` (stereo unspecified): the inhibition was 39.4% (active).

On to `O=C(C1=C[C@H](c2coc3ccccc3c2=O)C[C@H](OCc2ccc(CO)cc2)O1)N1CCN(Cc2ccccc2)CC1`, for which the inhibition is 7.51% (inactive).

Turning to `Cc1ccc2[nH]c(C)c(CCNC(=O)NC3CCCCC3)c2c1`, the inhibition was 8.57% (inactive).

Regarding `Cc1nn(C)c(C)c1CN(C(=O)CCc1nnc(Cc2c[nH]c3ccccc23)o1)C(C)C`, the inhibition was -1.77% (inactive).

In the case of `O=C(O)CCC(=O)Nc1nc2ccc([N+](=O)[O-])cc2s1`, the inhibition is -0.97% (inactive).

Regarding `Cc1ccc2[nH]cc(CCCN3C(=O)c4ccccc4C3=O)c2c1`, the inhibition is 0.21% (inactive).

Take `CC(=O)c1c(C)[nH]c(C(=O)OCC(=O)Nc2sc3c(c2C#N)CCCC3)c1C`: the inhibition was -6.37% (inactive).

In the case of `CCOc1ncccc1C(=O)OCc1cn2cc(Cl)ccc2n1`, the inhibition is -9.01% (inactive).

For `O=C(NC(Nc1nc2ccc([N+](=O)[O-])cc2s1)(C(F)(F)F)C(F)(F)F)c1ccccc1`, the inhibition is 60.6% (active).

Turning to `CCN(CC)S(=O)(=O)c1ccc(NC(=O)c2cccnc2Cl)c(NC(=O)c2cccnc2Cl)c1`, the inhibition was 10.8% (inactive).

For the compound `Cc1ccc(C2=Nc3c(ccc4ccccc34)C(c3ccncc3)=NN2)cc1`, the inhibition is 66.7% (active).

`CCC(C)Sc1nnc(-c2c[nH]c3ccccc23)n1CCOC` (stereo unspecified): the inhibition is 3.54% (inactive).

Consider `Cc1ccc(C(C)(C)C)c(OCCCCN2CCCC2)c1`, for which the inhibition was 9.92% (inactive).

Consider `CCOc1ccc(NC(=O)CSc2ncnc3c2sc2ccccc23)cc1`, for which the inhibition is 1.83% (inactive).

In the case of `c1c2c(cc3sc(N4CCCCC4)nc13)OCCO2`, the inhibition was 47.8% (active).

`CCn1c(CSc2nc(C)cc(C)n2)nnc1SCC(N)=O`: the inhibition was -4.79% (inactive).

With `Cc1ccsc1C(=O)OCC(=O)c1cc(C)n(CC2CCCO2)c1C` (stereo unspecified), the inhibition was 77.5% (active).

On to `CCCCOc1ccc(C(=O)NCC(=O)OCC(=O)N2CCN(S(=O)(=O)c3ccc(C)cc3C)CC2)cc1`, for which the inhibition is -1.91% (inactive).

Take `COc1cc2c(cc1O)[C@H](Cc1ccc(Oc3cc(C[C@@H]4NCCc5cc(OC)c(O)cc54)ccc3O)cc1)NCC2`: the inhibition is 5.62% (inactive).

Turning to `Cc1cc(C2=NNC(=Nc3ccc(S(=O)(=O)N4CCOCC4)cc3)SC2)c(C)n1CC1CCCO1` (stereo unspecified), the inhibition is -1.28% (inactive).

For `CCOc1ccc2c(c1)C(c1ccc(C)cc1)=NNC(c1ccc(C)cc1)=N2`, the inhibition is -36.9% (inactive).

As for `Cc1ccc(Oc2ccc(N)cc2)cc1`, the inhibition was -19.6% (inactive).

As for `CCn1c(/C=N/NC(=O)c2ccc(OC)cc2)nc2ccccc21`, the inhibition is 1.5% (inactive).

In the case of `Cc1ccc(-n2c(SCC(=O)Nc3ncc(Cl)cc3Cl)nc3ccccc32)cc1`, the inhibition is 12.4% (inactive).

For the compound `CCOC(=O)C(=CNc1cccc(C)n1)C(=O)OCC`, the inhibition was 43.5% (active).

Regarding `Cc1ccc(NC(=O)CN(C)CC(=O)Nc2cccc(F)c2)cc1[N+](=O)[O-]`, the inhibition was 34.4% (active).

As to `CCC(=O)Nc1ccccc1N1CCN(S(C)(=O)=O)CC1`, the inhibition is 2.52% (inactive).

With `CCN(CC)C(=O)CN(c1cccc([N+](=O)[O-])c1)S(=O)(=O)c1ccccc1`, the inhibition was 3.4% (inactive).

With `Cc1nnc(CN(C)Cc2cn[nH]c2-c2ccc(-c3ccccc3)cc2)o1`, the inhibition was -18.1% (inactive).

`O=c1cnnc(Nc2ccccc2F)[nH]1`: the inhibition is -3.73% (inactive).

Regarding `CC(C)/C=N/NC(=O)c1cc(Br)ccc1O`, the inhibition was 11.2% (inactive).

For the compound `COc1ccccc1CNC(=O)c1ccc(SC)cc1OC`, the inhibition is -9.83% (inactive).

Turning to `O=C(CC(=O)Nc1ccc(Cl)c(Cl)c1)N/N=C/c1ccc(O)cc1`, the inhibition is 6.41% (inactive).

In the case of `COCCNC(=S)N1CCC(NC(=O)C23CC4CC(CC(C4)C2)C3)CC1`, the inhibition was -0.94% (inactive).

Turning to `CN(C)S(=O)(=O)c1cccc(NC(=S)N/N=C/C(=O)c2ccccc2)c1`, the inhibition is -1.89% (inactive).

As for `CSc1ccc(CN(C)CC(=O)NCc2ccc(F)cc2)cc1`, the inhibition is -7.18% (inactive).
